Test results published in PubChem BioAssay (NCI).
This is part of a sample that, as a whole, favours compounds with a hit. Of some 79,000 tested, about 15% had one in any assay. The source made the active and inactive calls. Cut-off read from the data, not from the text of the source: active = growth inhibition above about 70%; inactive = the rest.

Key:
[1] = NCI Yeast Anticancer Drug Screen. Data for the wt1 strain (AID 149);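 note: 0% = growth of vehicle-treated wt1 cultures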; settings: S. cerevisiae wt1 strain (SPY 50644) growth inhibition, stronger effect = higher value
Procedure, shortened: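 Yeast wt1 strain exposed to compounds; growth inhibition measured relative to vehicle-treated controls.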

[2] = NCI Yeast Anticancer Drug Screen. Data for the rad50EPP+ strain (AID 151);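 note: 0% = growth of vehicle-treated control cultures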; settings: S. cerevisiae rad50 mutant strain, stronger effect = higher value
Procedure, shortened: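 Yeast strain carrying rad50 alteration (rad50EPP+) exposed to compounds; growth inhibition measured relative to vehicle-treated controls.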

[3] = NCI Yeast Anticancer Drug Screen. Data for the mgt1 strain (AID 153); settings: S. cerevisiae mgt1 mutant growth inhibition, stronger effect = higher value
Procedure, shortened: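 Yeast mgt1 strain (DNA repair/cell-cycle alteration panel) exposed to compounds; growth inhibition measured relative to vehicle-treated controls.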

[4] = NCI Yeast Anticancer Drug Screen. Data for the rad50 strain (AID 155);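 note: 0% = growth of vehicle-only cultures of the same strain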; settings: S. cerevisiae rad50 strain growth inhibition, stronger effect = higher value
Procedure, shortened: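 Yeast carrying a defined DNA repair defect were exposed to test compounds, and growth was compared with vehicle-treated controls to give percent inhibition.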

[5] = NCI Yeast Anticancer Drug Screen. Data for the mec2-1 strain (AID 157); settings: S. cerevisiae mec2-1 strain, stronger effect = higher value
Procedure, shortened: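 mec2-1 yeast strain, carrying an alteration in DNA damage repair or cell cycle control, was exposed to compounds; growth inhibition was measured relative to vehicle-treated controls.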

[6] = NCI Yeast Anticancer Drug Screen. Data for the rad14 strain (AID 159);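 note: 0% = growth of vehicle-treated control cultures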; settings: S. cerevisiae rad14 strain growth inhibition, stronger effect = higher value
Procedure, shortened: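 Yeast cells carrying a defined DNA-repair defect were exposed to compounds, and growth inhibition was calculated relative to vehicle-treated control cultures.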

[7] = NCI Yeast Anticancer Drug Screen. Data for the sgs1 mgt1 strain (AID 161);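 note: 0% = growth of cultures given vehicle only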; settings: S. cerevisiae sgs1 mgt1 strain, stronger effect = higher value
Procedure, shortened: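 This yeast growth screen uses a strain with defined DNA-repair lesions; compound-treated growth is compared with vehicle-treated growth.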

[8] = NCI Yeast Anticancer Drug Screen. Data for the CLN2oe strain (AID 163);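 note: 0% = growth of vehicle-only control cultures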; settings: S. cerevisiae CLN2oe strain, stronger effect = higher value
Procedure, shortened: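 Yeast cells carrying a defined cell-cycle control alteration were exposed to test compounds. Growth inhibition was scored against vehicle-treated control cultures.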

[9] = NCI Yeast Anticancer Drug Screen. Data for the cln2 rad14 strain (AID 165);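 note: 0% = growth equal to vehicle treated cultures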; settings: S. cerevisiae cln2 rad14 strain, stronger effect = higher value
Procedure, shortened: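 Yeast carrying cln2 and rad14 alterations (cell cycle control and DNA damage repair) were exposed to compounds. Growth inhibition was measured against vehicle-treated controls.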

[10] = NCI Yeast Anticancer Drug Screen. Data for the bub3 strain (AID 167); settings: S. cerevisiae bub3 mutant strain, stronger effect = higher value
Procedure, shortened: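 Compounds were applied to a genetically altered yeast strain carrying a cell-cycle control defect. Growth inhibition was scored against vehicle-treated controls.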

[11] = NCI Yeast Anticancer Drug Screen. Data for the wt2 strain (AID 169);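 note: 0% = growth of vehicle-treated yeast cultures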; settings: S. cerevisiae wt2 strain growth inhibition, stronger effect = higher value
Procedure, shortened: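 Yeast cells were exposed to test compounds, and growth inhibition was measured relative to vehicle-treated controls.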

[12] = NCI Yeast Anticancer Drug Screen. Data for the mlh1 strain (AID 171);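 note: 0% = growth of vehicle-treated control cultures of the same strain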; settings: S. cerevisiae mlh1 strain growth inhibition, stronger effect = higher value
Procedure, shortened: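 Yeast carrying a defined genetic alteration in DNA damage repair or cell cycle control were exposed to test compounds. Growth inhibition was measured relative to vehicle-treated controls.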

[13] = NCI Yeast Anticancer Drug Screen. Data for the sgs1 strain (AID 173);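 note: 0% = growth of vehicle-only control cultures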; settings: S. cerevisiae sgs1 mutant, stronger effect = higher value
Procedure, shortened: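 Yeast mutant strains carrying defined defects in DNA damage repair or cell cycle control were exposed to test compounds. Growth inhibition was scored against vehicle-treated controls.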

[14] = NCI Yeast Anticancer Drug Screen. Data for the mlh1 rad18 strain (AID 175); settings: S. cerevisiae mlh1 rad18 strain growth inhibition, stronger effect = higher value
Procedure, shortened: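 Growth inhibition of the yeast strain was measured after compound exposure and expressed relative to vehicle-treated controls. The strain carries defined defects in DNA damage repair.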

[15] = NCI Yeast Anticancer Drug Screen. Data for the rad18 strain (AID 177); settings: S. cerevisiae rad18 mutant growth inhibition, stronger effect = higher value
Procedure, shortened: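 Yeast carrying a defined DNA damage repair alteration were exposed to compounds. Growth inhibition was expressed relative to vehicle-treated controls.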

[16] = at 5.0 µM (retest, dose inferred, filed as 0.5)
[17] = at 50.0 µM (retest, dose inferred, filed as 5.0)

Measured: growth inhibition

Nc1cccc2cc(Cl)cnc12
active: [2]; at 100.0 µM 76% | [4]; [17] 98% | [4]; at 50.0 µM 71% | [4]; at 100.0 µM 87% | [5]; [17] 98% | [5]; at 100.0 µM 78% | [10]; at 100.0 µM 81% | [14]; [17] 100% | [15]; at 33.0 µM 82% | [15]; at 100.0 µM 90%
inactive: [1]; at 1.2 µM -26% | [1]; at 3.7 µM -26% | [1]; at 11.0 µM -28% | [1]; at 33.0 µM -23% | [1]; at 100.0 µM 63% | [2]; at 1.2 µM -3% | [2]; at 3.7 µM 5% | [2]; at 11.0 µM 11% | [2]; at 33.0 µM 39% | [3]; at 1.2 µM -2% | [3]; at 3.7 µM -2% | [3]; at 11.0 µM 7% | [3]; at 33.0 µM 10% | [3]; at 100.0 µM 64% | [4]; at 1.2 µM 18% | [4]; at 3.7 µM 24% | [4]; [16] 62% | [4]; at 11.0 µM 31% | [4]; at 33.0 µM 47% | [5]; at 1.2 µM 12% | [5]; at 3.7 µM 10% | [5]; [16] 53% | [5]; at 11.0 µM 13% | [5]; at 33.0 µM 7% | [5]; at 50.0 µM 20.9% | [6]; at 1.2 µM -36% | [6]; at 3.7 µM -31% | [6]; at 11.0 µM -36% | [6]; at 33.0 µM -31% | [6]; at 100.0 µM 58% | [7]; [16] 3% | [7]; [17] 10% | [7]; at 50.0 µM 59.7% | [8]; at 1.2 µM 2% | [8]; at 3.7 µM -4% | [8]; at 11.0 µM -23% | [8]; at 33.0 µM -16% | [8]; at 100.0 µM 38% | [9]; [16] 52% | [9]; [17] 41% | [9]; at 50.0 µM 49.3% | [10]; at 1.2 µM 3% | [10]; at 3.7 µM 10% | [10]; [16] 41% | [10]; at 11.0 µM 8% | [10]; at 33.0 µM 13% | [10]; [17] 18% | [10]; at 50.0 µM 38.5% | [11]; at 1.2 µM -34% | [11]; at 3.7 µM -18% | [11]; at 11.0 µM -20% | [11]; at 33.0 µM -15% | [11]; at 100.0 µM 34% | [12]; at 1.2 µM -40% | [12]; at 3.7 µM -41% | [12]; at 11.0 µM -40% | [12]; at 33.0 µM -33% | [12]; at 100.0 µM 49% | [13]; at 1.2 µM -32% | [13]; at 3.7 µM -31% | [13]; at 11.0 µM -14% | [13]; at 33.0 µM 0% | [13]; at 100.0 µM 64% | [14]; [16] 55% | [14]; at 50.0 µM 67.3% | [15]; at 1.2 µM 13% | [15]; at 3.7 µM 27% | [15]; at 11.0 µM 61%
